Compound activity (PubChem BioAssay)
Most compounds without a hit are left out; they make up all but 2.4% or so of the library.
APOBEC3A inh = blocks human APOBEC3A ssDNA deamination; 0.41% of 330,000 active; P31941; inhibition, % at 20 µM; recombinant A3A, FAM/TAMRA ssDNA deamination fluorescence;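 active = at least 40% inhibition at 20 µM here, with at most 30% in a related deaminase screen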
Target sequence (P31941 whole entry, looked up): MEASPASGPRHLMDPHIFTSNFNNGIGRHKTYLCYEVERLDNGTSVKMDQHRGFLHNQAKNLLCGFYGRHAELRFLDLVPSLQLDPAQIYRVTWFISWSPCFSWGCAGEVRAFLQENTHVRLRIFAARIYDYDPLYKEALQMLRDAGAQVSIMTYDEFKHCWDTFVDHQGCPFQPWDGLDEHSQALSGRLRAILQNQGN
APOBEC3G inh = blocks human APOBEC3G single-stranded DNA deamination; AID 493012; inhibition, % at 20 µM; 0.28% of 330,000 active; recombinant A3G, ssDNA deamination FAM/TAMRA fluorescence;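 active = inhibition of at least 40% at 20 µM, with no more than 30% in the related APOBEC3A deaminase screen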
PfM18AAP inh-1 = PfM18AAP enzyme inhibition; recombinant PfM18AAP, H-Glu-NHMec fluorogenic cleavage; inhibition, % at 7.35 µM; 1.2% of 290,000 active;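 active = inhibition above the campaign mean inhibition over all tested compounds plus 3 SD, cut at about 28% in these data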
CR mimetic SO = caloric restriction mimetics inhibiting age-related superoxide in yeast | S. cerevisiae aged cells, superoxide DHE fluorescence; active compounds read low | superoxide response (% of plate mean), % at 10 µM | 0.18% of 330,000 active;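 active = superoxide response under a set limit, about three screen SD below normal, cut at about 65% in these data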;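 note: yeast aged for seven days with compound at 30 °C before DHE staining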
PfG6PD inh = PfG6PD (Plasmodium falciparum) enzyme inhibition; PfGluPho enzyme, NADPH resazurin-diaphorase fluorescence; inhibition, % at 20 µM; 0.78% of 350,000 active; AID 504690;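 active = inhibition reaching at least a set limit at 20 µM in the primary screen, cut at about 59% in these data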
PfM18AAP inh-2 = PfM18AAP inhibition, confirmation; shares compounds with PfM18AAP inh-1; recombinant PfM18AAP, H-Glu-NHMec fluorogenic cleavage; inhibition, % at 7.35 µM; 28% of 2,400 active; AID 2170;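 active = mean inhibition over replicate wells above the hit cutoff set for the earlier primary screen, cut at about 29% in these data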
CTSL1 counter = counter-screen for PFM18AAP inhibitors: confirmation of human cathepsin L inhibitors | shares compounds with PfM18AAP inh-1 | purified cathepsin L1, Z-Leu-Arg-MCA fluorescence | inhibition, % at 5.96 µM | 2,400 tested, under 10 active | AID 2178;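 active = average inhibition across replicates above the hit cutoff set in the earlier primary screen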
Target sequence (P07711 whole entry, looked up): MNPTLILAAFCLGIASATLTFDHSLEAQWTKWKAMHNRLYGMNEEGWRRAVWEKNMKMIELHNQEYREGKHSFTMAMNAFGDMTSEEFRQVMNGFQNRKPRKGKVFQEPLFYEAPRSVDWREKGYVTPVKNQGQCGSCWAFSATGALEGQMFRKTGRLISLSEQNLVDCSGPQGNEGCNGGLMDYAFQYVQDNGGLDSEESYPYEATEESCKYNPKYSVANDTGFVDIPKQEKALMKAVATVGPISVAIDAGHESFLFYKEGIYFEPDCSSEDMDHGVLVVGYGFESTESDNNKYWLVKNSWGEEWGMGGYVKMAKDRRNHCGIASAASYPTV
Numbers stand for hits; - = inactive; . = no result given.

SMILES	APOBEC3A inh	APOBEC3G inh	PfM18AAP inh-1	CR mimetic SO	PfG6PD inh	PfM18AAP inh-2	CTSL1 counter
O=C(/C=C/c1cccnc1)c1ccc([N+](=O)[O-])cc1	-	-	32	-	-	-	-
COc1cc(C2C(C#N)=C(N)OC3=C2C(=O)CCC3)c([N+](=O)[O-])cc1OC (stereo unspecified)	.	.	39.7	-	-	-	-
OCCn1c(-c2ccc3c(c2)OCO3)csc1=Nc1ccccc1	-	-	37.0	-	-	-	-
CCNC(=S)NNc1nncc2ccccc12	-	-	36	-	-	-	-
S=c1[nH]nc(Cn2nnc3ccccc32)n1-c1ccc(Cl)cc1	-	-	39	-	-	-	-
CCN1C(=O)[C@H]2[C@@H](c3ccc(C(F)(F)F)cc3)N[C@]3(CCCN(Cc4ccc(C)cc4)C3=O)[C@H]2C1=O	.	.	.	.	-	.	.
COc1ccc(C(CC(=O)c2ccc(C)cc2)Sc2ccccc2N)cc1 (stereo unspecified)	.	.	.	.	-	.	.
CC(C)Cc1nnc(NC(=O)CCC(=O)NC2CC2)s1	-	-	-	-	-	.	.
Cc1ccccc1C(=O)NNc1ccc([N+](=O)[O-])cc1	-	-	59.5	-	-	47.7	-
O=C(c1ccc(-n2cncn2)c([N+](=O)[O-])c1)N1CCN(S(=O)(=O)c2ccccc2F)CC1	-	-	.	-	-	.	.
CCN(CC)S(=O)(=O)c1cc([N+](=O)[O-])ccc1NNC(=O)Nc1ccc(F)cc1	-	-	36.8	-	-	29.1	-
NNc1nccc(Nc2ccccc2C(=O)O)n1	-	-	43	-	-	-	-
CC(=O)Nc1ccc(NC(=O)C(C)OC(=O)c2ccccc2NS(=O)(=O)c2cccs2)cc1 (stereo unspecified)	-	-	-	-	-	.	.
COc1ccc(C)cc1-n1c(C)cc(C=O)c1C	-	-	-	-	-	.	.
COc1ccc(C(C)=O)cc1CSc1nc2ccccc2c(=O)n1-c1ccccc1C	-	-	43	-	-	-	-
CCC/C=N/Nc1nnc(Cc2ccc(OC)c(OC)c2)c(=O)[nH]1	-	-	32.0	-	-	-	-
CC(=O)C(Cc1ccccc1)NC(=O)COc1ccc2c(c1)OCO2 (stereo unspecified)	-	-	.	-	-	.	.
Oc1ccc(C2=Nn3c(nnc3-c3ccco3)SC2)cc1O	-	-	75	-	-	60	-
O=C(CCc1ccc(O)c(O)c1)NNC(=S)NCCc1ccccc1	-	-	68.4	-	-	30.4	-
C(=N\Nc1nn2cnnc2c2ccccc12)/c1ccco1	-	-	44.2	-	-	-	-
CC1SC(=S)N(c2ccc(N(C)C)cc2)C1=O (stereo unspecified)	-	-	33	-	-	-	-
Cc1n[nH]c(=S)n(NC(=O)CC(=O)Nn2c(=S)[nH]nc(C)c2=O)c1=O	-	-	42	-	-	-	-
O=[N+]([O-])c1ccccc1/C=C/C=N/n1c(-c2ccco2)n[nH]c1=S	-	-	32	-	-	-	-
COc1ccc(-n2c(=S)[nH]c3[nH]ncc3c2=O)cc1	-	-	46	-	-	-	-
O=c1c2ccccc2c(/C=N/c2ncn[nH]2)c(O)n1Cc1ccccc1	-	-	54.1	-	-	-	-
SMILES	APOBEC3A inh	APOBEC3G inh	PfM18AAP inh-1	CR mimetic SO	PfG6PD inh	PfM18AAP inh-2	CTSL1 counter
COc1ccc2c(c1)CSC(c1ccccc1)C2=O (stereo unspecified)	.	.	.	.	-	.	.
O=C(NNc1ccc([N+](=O)[O-])cc1)C1CC1c1ccccc1 (stereo unspecified)	-	-	43.1	-	-	-	-
Cc1ccc2[nH]c3c(N4CCN(Cc5ccccc5)CC4)ncnc3c2c1	-	-	-	-	-	.	.
Cn1ncc2c1NC(c1ccc(F)cc1)SCC2=O (stereo unspecified)	.	.	.	.	-	.	.
NS(=O)(=O)c1ccc(-c2ccc(/C=C3\NC(=S)NC3=O)o2)cc1	-	-	37	-	-	-	-
COc1ccc(S(=O)(=O)Oc2ccccc2C(=S)N2CCOCC2)cc1	-	-	45	-	.	-	-
CCc1cccc(NC(=O)c2cccc3c2C(=O)N(C2CCCCC2)C3)c1	-	-	-	-	-	.	.
COc1ccc(OC)c(CCNC(=O)Cn2nc(C)c3c(C)n(-c4ccc(C)cc4)nc3c2=O)c1	-	-	-	-	-	.	.
Cc1ccn2c(C(=O)NN=C3CCCCCCC3)c(C)nc2c1	-	-	-	-	-	.	.
CCOC(=O)c1cnc2c(C(=O)OC)cccc2c1NCc1ccco1	-	-	41	-	-	-	-
C[C@@H]1CN([C@@H](C)CO)C(=O)c2cc(/C=C/c3ccccc3)cnc2O[C@@H]1CN(C)S(=O)(=O)c1ccc(F)cc1	.	.	.	.	-	.	.
OC1COC(OCC2OC(OCc3ccccc3)C(O)C(O)C2O)C(O)C1O (stereo unspecified)	-	-	34.8	-	-	-	-
COc1cc([C@H]2OC[C@H]3[C@@H]2CO[C@@H]3c2ccc(O[C@H]3O[C@H](CO)[C@@H](O)[C@H](O)[C@H]3O)c(OC)c2)ccc1O[C@@H]1O[C@H](CO)[C@@H](O)[C@H](O)[C@H]1O	-	-	.	-	-	.	.
C/C=C/c1ccc(OCC(=O)Nc2ccc(C(N)=O)cc2)c(OC)c1	-	-	-	-	-	.	.
Cc1c(C)n(CCc2ccccc2)c2ncnc(NN)c12	-	-	44.3	-	-	-	-
CCCCNC(=O)Oc1cc(CCl)on1	-	-	-	-	.	.	.
Nc1ccccc1Nc1cc(-c2ccccc2)[nH]n1	.	.	39	.	-	-	-
CCCCN1C(=O)CCC(C(=O)O)C1c1ccc([N+](=O)[O-])cc1 (stereo unspecified)	-	-	-	-	-	.	.
CCOc1cc(C(c2c(C)[nH][nH]c2=O)c2c(C)[nH][nH]c2=O)cc([N+](=O)[O-])c1O	-	-	-	-	-	.	.
Cc1ccc(C(c2c(C)[nH][nH]c2=O)c2c(C)[nH][nH]c2=O)cc1[N+](=O)[O-]	-	-	33.8	-	-	-	-
Nc1nc(Sc2ccc(C(F)(F)F)cc2[N+](=O)[O-])n[nH]1	-	-	63.3	-	-	55.6	-
O=C1OC(c2ccccc2)(c2cc(Br)ccc2O)c2ccccc21 (stereo unspecified)	.	.	.	.	-	.	.
Cc1ccc(-n2c(COc3ccccc3)n[nH]c2=S)cc1	-	-	-	-	-	.	.
COc1cc(C(=O)O/N=C2/C=CC(=O)C(C)=C2C)cc(OC)c1OC	.	.	-	.	-	.	.
COCCCNC1=C(C#N)C(=O)NC2(CCCC2)S1	.	.	.	.	-	.	.
SMILES	APOBEC3A inh	APOBEC3G inh	PfM18AAP inh-1	CR mimetic SO	PfG6PD inh	PfM18AAP inh-2	CTSL1 counter
O=C(CCc1ccc(O)c(O)c1)NNC(=S)Nc1ccc(Br)cc1Cl	-	-	53.6	-	-	-	-
Fc1cccc(F)c1/C=C/c1ccc2ccccc2n1	-	-	-	-	-	.	.
COc1ccc2c(c1OC)C(=O)OC2CC(=O)c1ccc(O)cc1 (stereo unspecified)	-	-	-	-	-	.	.
COc1ccc(NC(=O)CCNS(=O)(=O)c2ccc(NC(C)=O)cc2)cc1Cl	-	-	-	-	-	.	.
Cc1cccc(NS(=O)(=O)c2cc3c(cc2C)NC(=O)CO3)c1	-	-	-	-	-	.	.
Clc1ccc(CN2CCN(c3ncccn3)CC2)c(Cl)c1	-	-	-	-	-	.	.
O=C(COC(=O)c1cccc2c1C(=O)c1ccccc1C2=O)NC1CCCCC1	-	-	-	-	-	.	.
